Screening data as filed in PubChem.
Rows were chosen to be rich in hits. Some 5.4% of all compounds tested hit in one or more screens of this group.
Beta apoptosis – inhibitors of cytokine-induced beta cell apoptosis, primary screen, luminescence | INS-1E cytokine-induced death, ATP luminescence, 48 h; percent of positive-control rescue, neutral wells zero | protection from apoptosis, % (test concentration not listed) | 0.8% of 300,000 active;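 active = Every replicate reaches about 75%, or at least half do and their mean reaches it too, limit read from the data; inconclusive = At least half of replicates reach the limit but their mean does not; inactive = Under half of replicates reach the limit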;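 note: higher means more ATP so stronger rescue from cytokine killing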
Calb FLC – C. albicans growth inhibition with fluconazole, primary screen, CaCi-2 strain, Alamar Blue fluorescence; C. albicans CaCi-2 (fluconazole-resistant clinical isolate) + fluconazole, 48 h; growth inhibition, % (no concentration beside the values); 0.57% of 300,000 active;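 active = growth inhibition above about 58% in most replicates, limit read from the data, passing the limit was not always enough; inconclusive = exactly half the replicates above a set limit; inactive = most replicates below a set limit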;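 note: all wells also contain fluconazole at 8 µg/ml as a sub-toxic cotreatment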
SKKanGAS inh – S. pyogenes SKKanGAS growth inhibitors in kanamycin, primary screen, streptokinase expression inhibitor project, SKKanGAS strain, BacTiter-Glo luminescence; inhibition, % at 7.5 µM; 6 h; AID 1662, 2009; 1.3% of 300,000 active;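 active = mean replicate score, as percent of positive control median, at least 50; inconclusive = mean below 50 but one replicate at or above 50; inactive = mean and every replicate below 50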;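 note: strain carries kanamycin resistance gene driven by streptokinase promoter and grows in 40 µg/ml kanamycin; loss of luminescence reflects streptokinase promoter inhibition or plain growth inhibition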
Mdm2 MdmX PPI – inhibitors of human Mdm2-MdmX association, primary screen, cell-based, luminescence, split luciferase, SaOS-2, uHTS. SaOS-2 split-luciferase Mdm2/MdmX complementation. inhibition, % at 8 µM. 3% of 330,000 active;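 active = inhibition of at least 50% at 8 µM in the primary screen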
Target sequence (O15151 whole entry, looked up): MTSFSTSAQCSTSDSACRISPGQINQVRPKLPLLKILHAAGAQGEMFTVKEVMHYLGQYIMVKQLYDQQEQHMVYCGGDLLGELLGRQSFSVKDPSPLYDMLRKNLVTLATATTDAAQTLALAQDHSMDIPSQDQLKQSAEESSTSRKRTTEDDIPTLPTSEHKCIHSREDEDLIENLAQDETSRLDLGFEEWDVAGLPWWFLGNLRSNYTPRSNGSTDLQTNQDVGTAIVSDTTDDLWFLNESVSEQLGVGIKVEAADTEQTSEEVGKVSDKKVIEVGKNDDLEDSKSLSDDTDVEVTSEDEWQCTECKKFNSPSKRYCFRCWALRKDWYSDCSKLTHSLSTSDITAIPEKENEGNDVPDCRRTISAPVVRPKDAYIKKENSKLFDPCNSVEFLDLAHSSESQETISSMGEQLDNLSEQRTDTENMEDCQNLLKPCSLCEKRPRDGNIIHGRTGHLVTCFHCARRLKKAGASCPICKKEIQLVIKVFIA
Target sequence (Q00987 whole entry, looked up): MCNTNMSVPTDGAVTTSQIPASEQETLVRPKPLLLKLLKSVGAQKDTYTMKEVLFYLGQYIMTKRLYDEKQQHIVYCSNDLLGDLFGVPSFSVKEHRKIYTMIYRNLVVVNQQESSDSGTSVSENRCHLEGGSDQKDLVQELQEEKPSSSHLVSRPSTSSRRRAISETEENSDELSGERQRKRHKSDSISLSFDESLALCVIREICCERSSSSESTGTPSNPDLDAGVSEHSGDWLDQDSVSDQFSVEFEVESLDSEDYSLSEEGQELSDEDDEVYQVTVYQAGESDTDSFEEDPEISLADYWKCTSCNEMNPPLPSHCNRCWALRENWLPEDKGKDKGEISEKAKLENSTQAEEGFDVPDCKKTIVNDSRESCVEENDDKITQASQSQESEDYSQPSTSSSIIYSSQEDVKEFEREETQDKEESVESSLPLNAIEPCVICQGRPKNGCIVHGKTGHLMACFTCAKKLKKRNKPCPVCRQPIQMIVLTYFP
CSC inhib – cancer stem cell viability inhibitors, primary screen, luminescence. cancer stem cell-like cells viability. inhibition, % at 7.5 µM. 1.1% of 300,000 active. AID 2717, 2010; in the data active = inhibition above about 75%; inconclusive = no clear call, values can overlap the other calls; tested in HMLE shEcad cells
MPTP inh – mitochondrial permeability transition pore inhibitors, primary screen, biochemical, isolated mouse mitochondria, absorbance; Ca2+ swelling absorbance, 30 min; inhibition, % at 10 µM; 1.4% of 360,000 active; AID 602449, 2012;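 active = inhibition of 50% or more, scaled per plate between neutral and stimulator controls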
Mdm2-MdmX conf – Mdm2-MdmX complex disruptors, retested hits, confirmation, luminescence, single concentration. shares compounds with Mdm2 MdmX PPI. Mdm2-MdmX binding, luminescent assay. inhibition, % at 8 µM. 55% of 10,000 active. AID 489028, 2010; in the data active = inhibition above about 40%
FLuc counter – full-length luciferase signal inhibition, confirmation, counter-screen for Mdm2/MdmX interaction inhibitor project, cell-based, single concentration, SaOS-2. shares compounds with Mdm2 MdmX PPI. SaOS-2 full-length luciferase counterscreen, luminescence. inhibition, % at 8 µM. 77% of 6,200 active;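 active = mean inhibition at 8 µM reaching about 37%, which flags the compound as non-specific, limit read from the data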;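 note: p53-null SaOS-2 cells with luciferase driven by a doxycycline-inducible promoter; compound on cells about two nights before reading with doxycycline added after day one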
Hits are given with their value; – = inactive; ? = inconclusive; · = not tested or not shown.

SMILES | Beta apoptosis | Calb FLC | SKKanGAS inh | Mdm2 MdmX PPI | CSC inhib | MPTP inh | Mdm2-MdmX conf | FLuc counter
CCOc1ccc(CNCc2ccc(C(=O)O)cc2)cc1OC | · | – | – | – | – | – | · | ·
Cc1ccccc1C(=O)Nn1c(C)ccc1C | – | ? | – | – | – | · | · | ·
CCCCCCCCn1c(=O)c(C(=O)OC)c(N)c2ccccc21 | 116.7 | – | – | 75.5 | – | – | – | ·
CC[C@@]12C(=O)N(c3ccc(OC)cc3)C(=O)N1[C@H](c1ccc(Cl)cc1)[C@@H]1C(=O)N(C3CCCCC3)C(=O)[C@@H]12 | – | – | – | – | – | – | 48 | 49
CCC[C@H]1NC(=O)[C@H](C)N(C)C(=O)C(C)(C)C(=O)C(C)NC(=O)[C@H](Cc2ccc(OC)cc2)N(C)C(=O)[C@H](C(C)C)N(C)C(=O)CNC(=O)[C@H](CC(C)C)N(C)C(=O)CNC(=O)[C@H]([C@@H](C)CC)OC(=O)[C@H]1C (stereo partly specified) | · | · | · | 94 | · | · | 91 | –
CCCCCC(=O)N1C[C@H](n2cc(C3CC3)nn2)[C@@H](O)C[C@@H]1c1ccc(C)cc1 | · | · | · | · | · | – | · | ·
CCCCC(=O)NC(c1ccco1)c1cc(Cl)c2cccnc2c1O (stereo unspecified) | 104 | 112 | 52 | 63 | 102 | – | 56 | –
CCc1nnc(NC(=O)CSc2nnc(COc3ccccc3C)o2)s1 | – | – | – | – | – | – | · | ·
COc1cc(C(=O)Nc2nc(C)c(Cc3ccc4c(c3)OCO4)s2)cc(OC)c1OC | – | – | – | 79.2 | – | – | 67.4 | 75.8
Nc1nc(/C=C/c2cccnc2)nc(-c2ccccc2O)n1 | – | – | – | 75.8 | – | – | 73.2 | 64.0
CC1(C)Cc2nc(-c3ccccc3)nc(SCC(O)CO)c2CO1 (stereo unspecified) | – | – | – | – | – | – | · | ·
N#Cc1ccc(C23CC4(C2)[C@H](CN(P(=O)(c2ccccc2)c2ccccc2)[C@@H]4c2ccccc2)C3c2ccc(Cl)nc2)cc1 (stereo partly specified) | – | – | – | 56 | – | – | – | 54
COC(=O)c1c(C)oc2ccc(OC(=O)c3cccs3)cc12 | – | – | – | – | – | – | · | ·
COc1ccc(S(=O)(=O)N2CCCC2CNC(=O)C(=O)NCCc2ccccc2)cc1 (stereo unspecified) | – | – | – | 60 | – | – | 67 | 64
CN1CCCN(C(=O)CNC(=O)c2ccccc2Br)CC1 | – | · | · | – | – | – | · | ·
CCOC(=O)N1CCN(C(=O)CCC(=O)c2ccc(OCC)cc2)CC1 | · | – | – | – | – | – | · | ·
CN(C)CCCNC(=O)/C(=C/c1ccc(-c2ccc([N+](=O)[O-])cc2)o1)NC(=O)c1ccccc1 | – | – | – | – | – | – | · | ·
CC(C)(C)c1ccc(-c2nc(N)nc(N)n2)cc1 | – | – | – | – | – | – | · | ·
COc1ccc(CN([C@H](CO)CC(C)C)S(=O)(=O)N(Cc2ccccc2)[C@H](CO)CC(C)C)cc1 | – | · | · | 62 | · | – | – | ·
O=C(CCl)N(c1ccccc1)c1ccccc1 | · | – | – | · | · | – | · | ·
O=C(O)c1cc2ccccc2c(N=Nc2cccnc2)c1O | – | – | – | 61.2 | – | – | – | ·
CCNS(=O)(=O)c1ccc(NC(=O)Cn2nc(C(F)(F)F)cc2C)cc1 | – | – | – | – | – | – | · | ·
O=C(N/N=C/c1ccc(O)cc1O)c1ccc(NC(=O)C2CCCCC2)cc1 | ? | – | – | 68.0 | – | – | 54.0 | 37.9
Cc1cccc(NC(=O)CSCC(=O)Nc2ccc(S(=O)(=O)N3CCCC3)cc2)c1 | – | – | – | – | – | – | · | ·
CC(C)CN(C(=O)COC(=O)/C=C/c1ccc(Cl)c(Cl)c1)c1c(N)n(Cc2ccccc2)c(=O)[nH]c1=O | · | · | · | 91.8 | · | – | – | ·
SMILES | Beta apoptosis | Calb FLC | SKKanGAS inh | Mdm2 MdmX PPI | CSC inhib | MPTP inh | Mdm2-MdmX conf | FLuc counter
CCC(=O)Nc1cc2nn(-c3ccccc3)nc2cc1Cl | – | – | – | – | · | – | · | ·
O=C(NC(=S)Nc1cccc2cnccc12)c1ccccc1 | – | – | – | 61 | – | – | – | ·
Nc1c([N+](=O)[O-])cc2c3c(cccc13)CC2 | · | · | · | · | · | – | · | ·
COc1ccc(Cl)cc1NC(=O)C/C(C)=N/NC(=O)Cc1ccccc1 | – | – | – | – | – | – | · | ·
CCC1CCc2sc(C(=O)NCC(c3ccccc3OC)N3CCCC3)cc2C1 (stereo unspecified) | – | · | · | 75 | – | – | – | ·
COCc1cc(/C=N\NC(=O)COc2ccccc2)ccc1OC | – | ? | – | – | – | – | · | ·
CCN(CC)c1ccc2c(Cl)c(Br)c(=O)oc2c1 | – | – | – | 100 | ? | – | 44 | –
O=C(COc1ccc(/C=N/NC(=O)c2cc3ccccc3o2)cc1Br)Nc1ccccc1 | – | – | – | 95 | 99 | – | – | ·
O=C(c1cc2ccccc2oc1=O)N(Cc1ccccc1)C1CCS(=O)(=O)C1 (stereo unspecified) | – | – | – | – | – | – | · | ·
CC(=O)NC(c1ccccc1)c1cc([N+](=O)[O-])c2cccnc2c1O (stereo unspecified) | – | – | – | 63 | 120 | – | 67 | 50
Cc1ccc(S(=O)(=O)c2c(C)nn(C(C)(C)C)c2OC(=O)C2CCCC2)cc1 | – | – | – | 70 | – | – | – | ·
CC(C)n1c(O)c(/C=C2\C=NN=C2c2ccccc2)sc1=S | – | – | – | 61 | – | – | 43 | 48
Cc1ccc(C(C)C)c(OCc2nn(CC(=O)c3ccc(OC(F)F)cc3)c3[n+]2CCCCC3)c1 | 113.5 | 89.6 | 70.7 | 94.8 | 94.5 | – | 86.8 | –
CCOc1ccc(CCN2C(=S)N([C@@H](CC(C)C)CN3CCCC3CN3C(=S)NC[C@@H]3CC(C)C)C[C@@H]2CC(C)C)cc1 (stereo partly specified) | · | · | · | · | · | – | · | ·
N=c1n(CCN2CCCC2)c2ccccc2n1CC(O)c1ccc(Cl)c(Cl)c1 (stereo unspecified) | – | – | – | 95.5 | – | – | 98.8 | 103.5
CC(C)(C)C(=O)Nc1ccc(N=Nc2ccccc2)cc1 | – | – | – | 71.1 | – | – | 73.2 | 136.4
O=c1c(-c2ccc(O)cc2)coc2c(C3O[C@H](CO)[C@@H](O)[C@H](O)[C@H]3O)c(O)ccc12 (stereo partly specified) | – | – | – | – | – | – | · | ·
COc1nnc(-c2ccc(N3CCCCC3)c(NC(=O)C3CCCCC3)c2)c2ccccc12 | 78.7 | ? | – | 89.5 | – | – | – | ·
C/C(=N\NC(=O)c1nnn(-c2nonc2N)c1-c1cccs1)c1ccc(C)cc1 | – | – | – | 70.6 | – | – | – | ·
COC(=O)CNc1nc(C2CC2)nc2c1nnn2Cc1ccccc1Cl | – | – | – | – | – | – | · | ·
CC[C@]12c3[nH]c4ccc(OC)cc4c3CCN1C(=O)C(CC(=O)NCC13CC4CC(CC(C4)C1)C3)C[C@@H]2C(=O)N1CCN(C(=O)c2ccco2)CC1 (stereo partly specified) | · | · | · | – | · | – | · | ·
